# Lmaj promast = reduces viability of Leishmania major promastigotes; resazurin fluorescence viability; inhibition, % at 10 µM; 200,000 compounds, 9% hits; in the data active means inhibition above about 50%;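 further: promastigotes grown with compound for 44 hours at 28 °C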
# Cl transport mod = modulators of human KCC2 chloride dependent transport; KCC2 cells, thallium flux FluoZin-2 fluorescence; B-score of Tl+ flux slope (higher = more flux/activation; lower = inhibition) at 10 µM; 190,000 compounds, 2.2% hits; AID 1456;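 active means thallium flux slope and its plate-corrected score both differing from the plate sample mean at a set confidence after two filtering rounds, in either direction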;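 further: slope of fluorescence scaled to starting intensity during 10 to 20 s after thallium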
# WT yeast gro inh = growth inhibition of WT yeast, mitochondrial fusion screen; mitochondrial fusion phenotypic screen, WT strain; inhibition, % at 10 µM; 190,000 compounds, 2.1% hits; AID 1362; in the data active means inhibition above about 58%; tested in S. cerevisiae
# Ins promoter up = MIN6 insulin promoter up-regulation. MIN6 insulin promoter-GFP reporter, high-content imaging; active compounds read high. z-score at 5 µM. 190,000 compounds, 0.3% hits. AID 1625;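 active means z-score above 3 at 5 µM with at least 500 cells counted in the well; inconclusive means wells under 500 cells, flagged as cytotoxic or low count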
# ROMK primary = human ROMK K+ channel modulation, primary screen | P48048 | Tet-inducible ROMK, thallium flux fluorescence; actives lie on both sides | B-score at 10 µM | 130,000 compounds, 2% hits | AID 1918;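 active means signal ratio slope over the read window, or its plate-corrected B-score, at least 3 SD from the plate mean, either direction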;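 further: B-score of the F/F0 ratio slope over 7 to 12 s after thallium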
# Target sequence (P48048 whole entry, looked up): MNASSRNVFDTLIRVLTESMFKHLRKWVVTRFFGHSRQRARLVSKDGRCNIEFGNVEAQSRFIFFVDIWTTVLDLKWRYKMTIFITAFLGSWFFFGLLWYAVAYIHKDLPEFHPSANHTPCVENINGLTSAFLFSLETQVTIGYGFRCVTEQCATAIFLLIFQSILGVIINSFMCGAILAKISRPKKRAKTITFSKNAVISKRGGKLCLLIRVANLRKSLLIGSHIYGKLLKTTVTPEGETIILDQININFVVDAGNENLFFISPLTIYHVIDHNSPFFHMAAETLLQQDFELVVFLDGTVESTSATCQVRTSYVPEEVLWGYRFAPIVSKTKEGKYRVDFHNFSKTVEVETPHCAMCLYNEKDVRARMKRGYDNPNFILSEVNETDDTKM
# INS promoter inh = TRM-6 insulin promoter activity inhibition; TRM-6 cells (human fetal islet line), insulin promoter-eGFP reporter, imaging; reporter expression induced with tamoxifen; inhibition, % at 2 µM; 130,000 compounds, 0.9% hits;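 active means inhibition above the mean plus 3 SD, with well images judged a real hit on visual review, cut at about 60% in these data, passing the limit was not always enough; inconclusive means inhibition over the cutoff but images rejected on review; inactive means inhibition not above the cutoff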
# KCC2 secondary = KCC2 (human) modulation, secondary assay. shares compounds with Cl transport mod. HEK293-KCC2, thallium flux, FluoZin2 fluorescence; active compounds read high. normalised thallium flux (F/F0 slope) at 10 µM. 3,700 compounds, 15% hits. AID 1713;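 active means thallium flux slope above the same plate's solvent-only control mean plus 3 SD; inconclusive means the two replicate wells disagree; inactive means no significant difference from solvent-only control wells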
# KCC2 bumet counter = thallium flux persisting under bumetanide in KCC2 cells, counter-screen secondary assay; 3,700 compounds, 49% hits; HEK293-KCC2 + bumetanide/ouabain, thallium flux FluoZin2; active compounds read high; normalized thallium flux at 10 µM; shares compounds with Cl transport mod;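 active means thallium entry rate above the same plate's blocked-transporter control wells by more than 3 SD; inconclusive means the two repeat wells disagree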;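 further: raw slope of fluorescence over initial fluorescence between 10 and 20 s after thallium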
# KCC2 sec2 = KCC2 (human) modulation, second secondary assay; shares compounds with Cl transport mod; HEK293-KCC2, thallium flux FluoZin2 fluorescence; actives lie on both sides; F/F0 rise rate, 10–20 s post-thallium; normalized thallium flux at 10 µM; 3,700 compounds, 23% hits; AID 1715;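 active means thallium flux slope more than 3 SD above or below the plate's solvent-only control mean, mostly below; inconclusive means the two repeat wells disagreed; inactive means no significant shift from solvent-only controls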;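 further: raw slope with 0.1% DMSO as baseline and bumetanide as block control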
# HEK counter1 = acts in parental HEK cells, KCC2 counter-screen. shares compounds with Cl transport mod. thallium flux rate (normalised fluorescence) at 10 µM. 3,700 compounds, 46% hits. HEK293 parental cells, thallium flux FluoZin2, ouabain; baseline-ratio fluorescence slope, 10–20 s after thallium;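 active means thallium flux rate significantly above the same plate's solvent-only control wells, beyond their mean plus 3 SD; inconclusive means the two replicate wells gave conflicting results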
# KCC2 ouabain = KCC2 (human) modulation, ouabain retest; shares compounds with Cl transport mod; HEK293-KCC2, thallium flux FluoZin2 fluorescence; bidirectional: low = inhibitor, high = activator; raw Tl+ flux slope (below DMSO = inhibition, above = activation) at 10 µM; 3,700 compounds, 48% hits; AID 1717;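 active means thallium flux slope beyond 3 SD from same-plate DMSO control mean in most replicates, usually higher, sometimes lower; inconclusive means repeat tests gave conflicting results; inactive means no significant difference from controls in most replicates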;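 further: slope of initial-normalized fluorescence between seconds 10 and 20 after thallium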
# HEK counter2 = counter-screen for KCC2 modulators: effect in parental HEK293 cells; shares compounds with Cl transport mod; thallium flux FluoZin-2 fluorescence slope; thallium flux slope at 10 µM; 3,700 compounds, 33% hits; AID 1718;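 active means thallium flux slope above the same plate's solvent-control mean plus 3 SD in both duplicate wells; inconclusive means duplicate wells that disagreed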;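 further: run without ouabain in cells lacking the KCC2 cotransporter; slope of fluorescence scaled to its starting value between 10 and 20 s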
# * hit, by the source's call; i = inactive; ? = inconclusive; · = not tested or not shown. Hits are enriched below; roughly 12% of the tested compounds scored in any of these assays.
SMILES,Lmaj promast,Cl transport mod,WT yeast gro inh,Ins promoter up,ROMK primary,INS promoter inh,KCC2 secondary,KCC2 bumet counter,KCC2 sec2,HEK counter1,KCC2 ouabain,HEK counter2
O=C(COC(=O)c1cc([N+](=O)[O-])ccc1NCCO)c1ccccc1,0.5,-3.23*,-6.8,0.4,-0.587,11.8,0.0072,?,0.0234*,0.00753,?,0.0104
Cc1cccc(Nc2nnc(SCc3cc(=O)n4cc(C)ccc4n3)s2)c1,-0.4,-0.528,-1.3,0.47,0.468,·,·,·,·,·,·,·
Cc1ccc(OCCSc2ncnc3sc(C)c(C)c23)cc1C,-3.3,·,2.4,0.01,·,23.3,0.0136*,0.0416*,0.0325,?,?,0.0134*
CCOC(=O)c1ccc(NC(=S)N2CCN(CCN=CC3=C(O)CC(c4ccccc4)CC3=O)CC2)cc1 (stereo not given),·,-0.609,·,0.31,·,·,·,·,·,·,·,·
O=C(NC(=S)Nc1cccc2ncccc12)c1ccco1,-9.5,13.2*,2.4,-0.26,1.1,-26.3,?,0.0318*,?,0.0209*,0.0275*,0.0232*
O=C(NCCOc1ccccc1F)c1ccccc1SCc1ccc(F)cc1,53.8*,-6.24*,38.9,-0.12,0.382,-55.3,0.00941,0.00702,0.0221*,0.00583,0.0122*,0.00902
COc1ccc(NC(=O)CSc2nnc(Cc3ccccc3)o2)c(OC)c1,-2.1,-3.95*,-3.5,0.05,0.64,-18.2,0.00714,0.00516,0.0286,?,0.0143*,0.00981
Cc1cc(Br)c(OCc2ccc(C(=O)N/N=C3\CC(=O)CC(C)(C)C3)cc2)c(Br)c1,-0.4,-0.593,-1.5,0.14,-1.17,-56.7,·,·,·,·,·,·
COc1cc(-c2nnc(SC/C=C/c3ccccc3)n2N)cc(OC)c1OC,15.7,-6*,-0.4,-0.56,·,2.9,0.00801,0.00505,0.0315,0.00708,0.0184,0.0106
CCCCC(=O)NC(=S)NNC(=O)c1ccc(OC)cc1,58.5*,26.7*,53.8,-0.61,1.5,·,0.0208*,0.0526*,0.0354,?,0.0389*,?
CCN(CC)S(=O)(=O)c1ccc(C)c(NC(=O)CN2CCN(Cc3ccccc3)CC2)c1,·,-0.238,·,·,·,·,·,·,·,·,·,·
COC(=O)c1sc2cc([N+](=O)[O-])cc(SCC(C)C)c2c1N,-5.6,0.595,-1.0,?,0.00389,i,·,·,·,·,·,·
COc1ccccc1NC(=O)COc1ccc(C(F)(F)F)cc1[N+](=O)[O-],-7.4,·,·,·,·,20.8,·,·,·,·,·,·
Cc1ccc(-n2c(C)cn(C(=O)c3ccccc3)c2=S)cc1,16.4,-0.658,4.5,·,·,-27.8,·,·,·,·,·,·
CCc1ccc(OCC(=O)NNC(=O)CSc2ncnc3sc(C)c(C)c23)cc1,-5.9,4.48*,-0.1,0.47,1.2,·,?,0.0147*,0.0289,0.0102*,?,0.00981
Nn1cc(-c2ccccc2)nc1SCC(=O)Nc1cccc(S(N)(=O)=O)c1,·,0.341,·,0.11,·,·,·,·,·,·,·,·
Cc1ccc(S(=O)(=O)N2CCN(Cc3ccccc3C(F)(F)F)CC2)cc1,-0.2,-0.602,1.6,·,·,3.1,·,·,·,·,·,·
COc1ccc2nc(NNC(=O)C3COc4ccccc4O3)sc2c1 (stereo not given),-7.2,5.07*,1.7,0.24,-0.882,56.1,0.00855,0.0198*,0.0333,0.0109*,?,0.0109
O=C(CSc1nnc(-c2c[nH]c3ccccc23)o1)N1CCCCC1,-6.2,-3.13*,-16.9,0.7,·,·,0.00858,?,0.0292*,0.00458,0.0205*,0.0116
COc1ccccc1OCCOCCOc1c(C)cc(C)cc1Br,27.1,-5.41*,26.1,-0.18,·,27.6,0.015,0.00452,0.0282,0.00701,0.0153,0.0106
CC(=O)c1cccc(NC(=S)NC(=O)c2ccc(Cl)cc2)c1,-5.9,5.49*,-0.5,0.06,·,10.8,0.00588,0.0156*,0.0314,0.0109*,?,?
Cc1ccc(CNC(=O)c2cc3c(=O)n(C)c4ccccc4c3n2C)o1,-4.9,-4.33*,-3.9,-0.53,·,·,0.0103,0.00675,0.0279,0.00763,0.0218*,?
COc1ccc(/C=C2/N=C(c3cccs3)OC2=O)cc1OC(C)C,-2.3,0.797,-3.4,-0.24,·,26.7,·,·,·,·,·,·
Cc1cc(C)cc(N=C(NO)c2cccc([N+](=O)[O-])c2)c1,4.5,-0.272,3.2,-0.9,·,·,·,·,·,·,·,·
COc1ccc(N2CCN(CCCn3c(=S)[nH]c4ncccc4c3=O)CC2)cc1,-0.8,8.91*,-0.6,0.37,0.694,5.6,0.00707,0.0316*,0.037,0.0202*,0.031*,0.0178*
SMILES,Lmaj promast,Cl transport mod,WT yeast gro inh,Ins promoter up,ROMK primary,INS promoter inh,KCC2 secondary,KCC2 bumet counter,KCC2 sec2,HEK counter1,KCC2 ouabain,HEK counter2
O=C(c1ccc(F)cc1)N1CCN(c2ccc([N+](=O)[O-])cc2-n2cccc2)CC1,·,-3.72*,·,-0.48,-0.0449,·,0.00925,0.005,0.0359,0.0069,0.0194,0.0111
Cn1c(N)c(C(=O)COC(=O)[C@H](Cc2ccccc2)N2C(=O)c3ccccc3C2=O)c(=O)n(C)c1=O,22.3,-0.356,14.2,-0.23,1.79,30.0,·,·,·,·,·,·
O=C(Nc1nc(-c2nc3ccccc3s2)cs1)C1COc2ccccc2O1 (stereo not given),-3.4,2.55*,17.9,-0.33,·,·,0.00681,0.00832*,0.0293,?,0.0196,0.0112*
COc1ccc(C(=O)COC(=O)CNC(=O)C2CCCCC2)c(OC)c1,10.4,-0.125,-9.3,1.38,0.864,-8.6,·,·,·,·,·,·
COc1ccc2nc(NC(=S)NC(=O)c3ccco3)sc2c1,26.2,80.2*,-6.0,·,-0.295,·,0.0302*,0.143*,0.0301*,0.0746*,0.0974*,0.0386*
CC(C)C(=O)Nc1ccc([N+](=O)[O-])cc1Br,-4.6,-0.872,-5.7,0.64,-0.824,-88.2,·,·,·,·,·,·
CC(=O)c1cn(C)c(=O)n(C)c1=O,-3.7,0.156,-3.7,-0.39,0.47,-17.1,·,·,·,·,·,·
Cc1ccsc1/C=N/NC(=O)c1ccc([N+](=O)[O-])cc1,3.6,3.57*,6.2,-0.51,2.47,·,0.0155,0.0156*,0.029,0.0107*,0.0188,0.0134*
O=c1nc(SCc2ccccc2Cl)nc(-c2ccc(Cl)cc2)[nH]1,·,67.4*,·,0.07,0.474,·,0.00908,0.00679,0.0357,?,?,0.00938
